# Measurements published in the supplement of paper PMC12297408.
# Structures can show the parent of a compound that is named as a salt. Screen size: about 1,300 compounds; about 40 (3%) showed activity. This is one part of a sample in which actives are shown more often than they occur. A number with no mark means an inactive call.
# System: Plasmodium falciparum NF54/iGP1_RE9H ulg8 stage V gametocytes
# Test: gametocyte viability (luciferase signal relative to DMSO control) (% of DMSO control); higher = less gametocytocidal activity, active = 50 or less
# Conditions: exposure time: 72 h
# Procedure, shortened: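 In 96-well plates holding nanolitre spots of compound (10 mM DMSO stocks), NF54/iGP1_RE9Hulg8 stage V gametocytes from day 12 were added at ~2.5% gametocytemia and 3% hematocrit in medium with 0.5% Albumax II, giving single wells at 10 µM or 1 µM. Incubation lasted 72 h at 37 °C. Each 90 µl sample then received 10 µl D-luciferin (30 mg/ml) before luminescence reading on an IVIS Lumina II, and viability was normalized to the mean of DMSO vehicle wells on the same plate.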
Structure (SMILES),gametocyte viability (concentration: 1 µM),gametocyte viability (concentration: 10 µM)
O=C(O)[C@H]1/C(=C/CO)O[C@@H]2CC(=O)N21 [Potassium clavulanate],91.1,87.4
O=C1[C@H]2CCCC[C@H]2C(=O)N1CCCCN1CCN(c2nsc3ccccc23)CC1 [Perospirone],64.7,39.7 (active)
CCCc1cc(C(N)=S)ccn1 [Prothionamide],93.7,95.2
Cc1cc(-n2c(=O)[nH]c(=O)n(C)c2=O)ccc1Oc1ccc(SC(F)(F)F)cc1 [Toltrazuril],86.4,84.2
Cc1c(-c2ccccc2)oc2c(C(=O)OCCN3CCCCC3)cccc2c1=O [Flavoxate hydrochloride],92,87
CCOC(=O)C1=C(COCCN)NC(C)=C(C(=O)OC)C1c1ccccc1Cl (stereo not given) [Amlodipine],82.2,63.1
Cc1[nH]c(=O)c(C#N)cc1-c1ccncc1 [Milrinone],81,82.1
COc1cc(C(=O)N2CCOCC2)cc(OC)c1OC [Trimetozine],81.7,80.2
Cc1ccc(C)c(OCCCC(C)(C)C(=O)O)c1 [Gemfibrozil],86.7,88.3
Cc1cccc(C)c1NC(=O)C(C)N (stereo not given) [Tocainide hydrochloride],91.8,90.2
COc1ccc2[nH]cc(CCNC(C)=O)c2c1 [Melatonin],80.2,85.4
CN1CCN(CCCN2c3ccccc3Sc3ccc(Cl)cc32)CC1 [Prochlorperazine dimaleate],81.3,78.9
CN(C)CCOC(c1ccccc1)c1ccccc1.Cn1c(=O)c2[nH]c(Cl)nc2n(C)c1=O [Dimenhydrinate],89,94
COc1cc(NC(C)CCCN)c2ncccc2c1 (stereo not given) [Primaquine diphosphate],83.1,35.1 (active)
CO[C@@]1(NC(=O)Cc2cccs2)C(=O)N2C(C(=O)O)=C(COC(N)=O)CS[C@@H]21 [Cefoxitin sodium salt],85.9,81.1
CCC(C)(C)C(=O)O[C@H]1C[C@@H](C)C=C2C=C[C@H](C)[C@H](CC[C@@H]3C[C@@H](O)CC(=O)O3)[C@H]21 [Simvastatin],80.4,85.5
CCN(CCO)CCCC(C)Nc1ccnc2cc(Cl)ccc12 (stereo not drawn) [Hydroxychloroquine sulfate],83.3,80.8
CN1CCCCC1CCN1c2ccccc2Sc2ccc([S+](C)[O-])cc21 (stereo not given) [Mesoridazine besylate],88.9,88.7
c1coc(CNc2ncnc3nc[nH]c23)c1 [6-Furfurylaminopurine],86.5,75.6
CC(=O)OCC(=O)[C@@]12N=C(C)O[C@@H]1C[C@H]1[C@@H]3CCC4=CC(=O)C=C[C@]4(C)[C@H]3[C@@H](O)C[C@@]12C [Deflazacort],95.7,104
